The results in this text go back to PubChem BioAssay (NCI).

Compounds without any hit were thinned out: in the full panel of roughly 79,000, 15% have a hit. Values without a mark were called inactive. The source made the active and inactive calls. No stated cut-off is given here; in the data, active means growth inhibition above about 70%; inactive means the rest.

The nature of assay [1]: NCI Yeast Anticancer Drug Screen. Data for the rad50 strain (AID 155).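 Further: 0% = growth of vehicle-only cultures of the same strain.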 To be noted: S. cerevisiae rad50 strain growth inhibition, hits give high values. Summed up:
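Genetically altered yeast (DNA repair pathway); compound treatment; growth inhibition vs vehicle ctrl.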

A short description of assay [2]: NCI Yeast Anticancer Drug Screen. Data for the mec2-1 strain (AID 157). To be noted: S. cerevisiae mec2-1 strain, hits give high values. The gist of the method: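 Compounds were applied to mec2-1 yeast cells. Their growth was then compared with that of vehicle-treated cultures to give growth inhibition.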
The nature of assay [3]: NCI Yeast Anticancer Drug Screen. Data for the sgs1 mgt1 strain (AID 161).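 Further: 0% = growth of cultures given vehicle only.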 As to conditions: S. cerevisiae sgs1 mgt1 strain, hits give high values. Summed up: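 Percent growth inhibition was derived by comparing compound-exposed mutant yeast with vehicle-exposed cultures. The strain carries alterations in DNA damage repair.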
Assay [4] is described as follows: NCI Yeast Anticancer Drug Screen. Data for the cln2 rad14 strain (AID 165).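 Further: 0% = growth equal to vehicle treated cultures.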 As to conditions: S. cerevisiae cln2 rad14 strain, hits give high values. The gist of the method:
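Strain: cln2 rad14 yeast, altered in cell cycle control and DNA damage repair. Read-out: growth inhibition vs vehicle.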

Assay [5] is described as follows: NCI Yeast Anticancer Drug Screen. Data for the bub3 strain (AID 167). To be noted: S. cerevisiae bub3 mutant strain, hits give high values. The gist of the method:
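Yeast carrying a defined mutation is treated with each compound, and growth is compared with that of vehicle-exposed cells to give inhibition.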

Assay [6] is described as follows: NCI Yeast Anticancer Drug Screen. Data for the mlh1 rad18 strain (AID 175). As to conditions: S. cerevisiae mlh1 rad18 strain growth inhibition, hits give high values. The gist of the method:
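A repair-deficient yeast strain is exposed to test compound, and growth is scored relative to vehicle-treated controls.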

Where [7] appears, read: at 5.0 µM (retest, dose inferred, filed as 0.5).
Setting [8] is: at 50.0 µM (retest, dose inferred, filed as 5.0).

Regarding `CC(=O)N(C)NC(=O)c1ccccc1`, the growth inhibition was 1% in assay [1] (setting [7]); -6% in assay [1] (setting [8]); 10.4% in assay [1] (at 50.0 µM); -1% in assay [2] (setting [7]); 2% in assay [2] (setting [8]); -12.8% in assay [2] (at 50.0 µM). Also, the growth inhibition in assay [3] (setting [7]) was 1%; in assay [3] (setting [8]), -4%; in assay [3] (at 50.0 µM), -10.2%; in assay [4] (setting [7]), -8%; in assay [4] (setting [8]), 5%; in assay [4] (at 50.0 µM), 27.3%. Besides, the growth inhibition in assay [5] (setting [7]) is -2%; in assay [5] (setting [8]) it was -1%; in assay [5] (at 50.0 µM), 12.9%; in assay [6] (setting [7]), 0%; in assay [6] (setting [8]) it was -5%; in assay [6] (at 50.0 µM), -4.7%.

With `O=C1OC(c2cccc(Cl)c2)Sc2ccccc21` (centres undefined), the growth inhibition is 2% in assay [1] (setting [7]); 86% (active) in assay [1] (setting [8]); 51.7% in assay [1] (at 50.0 µM); 0% in assay [2] (setting [7]); 60% in assay [2] (setting [8]); 19.4% in assay [2] (at 50.0 µM). Further, the growth inhibition is -12% in assay [3] (setting [7]); 56% in assay [3] (setting [8]); 36.2% in assay [3] (at 50.0 µM); -7% in assay [4] (setting [7]); 47% in assay [4] (setting [8]); -16.7% in assay [4] (at 50.0 µM). The growth inhibition in assay [5] (setting [7]) was 26%; in assay [5] (setting [8]) it was 94% (active); in assay [5] (at 50.0 µM), 83.2% (active); in assay [6] (setting [7]) it was 0%; in assay [6] (setting [8]) it was 78% (active); in assay [6] (at 50.0 µM), 37.6%.

Take `COc1ccc(CN2CCCN(Cc3ccc(OC)cc3OC)C2c2cc(Br)ccc2O)c(OC)c1`: the growth inhibition in assay [1] (setting [7]) was 31%; in assay [1] (setting [8]), 98% (active); in assay [1] (at 50.0 µM), 99% (active); in assay [2] (setting [7]), 18%; in assay [2] (setting [8]) it was 100% (active); in assay [2] (at 50.0 µM), 95.2% (active). The growth inhibition in assay [3] (setting [7]) was 27%; in assay [3] (setting [8]) it was 99% (active); in assay [3] (at 50.0 µM), 99.2% (active); in assay [4] (setting [7]) it was 12%; in assay [4] (setting [8]), 94% (active); in assay [4] (at 50.0 µM), 57.2%. Besides, the growth inhibition in assay [5] (setting [7]) is 15%; in assay [5] (setting [8]) it was 98% (active); in assay [5] (at 50.0 µM), 27.9%; in assay [6] (setting [7]) it was 63%; in assay [6] (setting [8]), 99% (active); in assay [6] (at 50.0 µM), 98.7% (active).

Turning to `COC1=CC23C=CC1[C@@H](c1ccccc1)C2=C(C)C(=O)N3C(=O)NC1CCCCC1` (some centres undefined), the growth inhibition in assay [1] (setting [7]) is 21%; in assay [1] (setting [8]), 21%; in assay [1] (at 50.0 µM) it was 71.1% (active); in assay [2] (setting [7]), -4%; in assay [2] (setting [8]), -4%; in assay [2] (at 50.0 µM), 68.2%. Moreover, the growth inhibition in assay [3] (setting [7]) is 1%; in assay [3] (setting [8]) it was 1%; in assay [3] (at 50.0 µM), 63.8%; in assay [4] (setting [7]), 5%; in assay [4] (setting [8]) it was 5%; in assay [4] (at 50.0 µM) it was 29.8%. The growth inhibition is -8% in assay [5] (setting [7]); -8% in assay [5] (setting [8]); 65% in assay [5] (at 50.0 µM); -4% in assay [6] (setting [7]); -4% in assay [6] (setting [8]); 50.6% in assay [6] (at 50.0 µM).

As for `CN(C)[C@H]1CC[C@H]2[C@@H]3CCC4C[C@@H](NC(=O)NC(Cc5ccccc5)c5nccs5)CC[C@]4(C)[C@H]3CC[C@]12C` (some centres undefined), the growth inhibition in assay [1] (setting [7]) was 4%; in assay [1] (setting [8]) it was 4%; in assay [1] (at 50.0 µM) it was 67.5%; in assay [2] (setting [7]) it was -16%; in assay [2] (setting [8]), -16%; in assay [2] (at 50.0 µM), 63.9%. The growth inhibition in assay [3] (setting [7]) is -11%; in assay [3] (setting [8]), -11%; in assay [3] (at 50.0 µM), 63.5%; in assay [4] (setting [7]), -16%; in assay [4] (setting [8]), -16%; in assay [4] (at 50.0 µM) it was 47.9%. The growth inhibition in assay [5] (setting [7]) is -17%; in assay [5] (setting [8]) it was -17%; in assay [5] (at 50.0 µM), 65.9%; in assay [6] (setting [7]), -21%; in assay [6] (setting [8]) it was -21%; in assay [6] (at 50.0 µM), 59%.

In the case of `CN1C(=O)C(Cl)(C(Cl)(Cl)S(=O)(=O)O)C(=O)c2ccccc21` (centres undefined), the growth inhibition is -3% in assay [1] (setting [7]); 95% (active) in assay [1] (setting [8]); 42% in assay [1] (at 50.0 µM); 1% in assay [2] (setting [7]); 99% (active) in assay [2] (setting [8]); 18.3% in assay [2] (at 50.0 µM). In addition, the growth inhibition in assay [3] (setting [7]) was 1%; in assay [3] (setting [8]) it was 98% (active); in assay [3] (at 50.0 µM) it was -8.1%; in assay [4] (setting [7]), 3%; in assay [4] (setting [8]), 96% (active); in assay [4] (at 50.0 µM) it was 34.5%. The growth inhibition was 0% in assay [5] (setting [7]); 97% (active) in assay [5] (setting [8]); 4.2% in assay [5] (at 50.0 µM); -1% in assay [6] (setting [7]); 97% (active) in assay [6] (setting [8]); 27.5% in assay [6] (at 50.0 µM).

Regarding `CCc1ccc2ccc3ccc(CC)nc3c2n1`, the growth inhibition was 74% (active) in assay [1] (setting [7]); 96% (active) in assay [1] (setting [8]); 96.9% (active) in assay [1] (at 50.0 µM); 85% (active) in assay [2] (setting [7]); 94% (active) in assay [2] (setting [8]); 97.7% (active) in assay [2] (at 50.0 µM). Further, the growth inhibition in assay [3] (setting [7]) is 86% (active); in assay [3] (setting [8]), 96% (active); in assay [3] (at 50.0 µM) it was 97.8% (active); in assay [4] (setting [7]), 72% (active); in assay [4] (setting [8]) it was 91% (active); in assay [4] (at 50.0 µM), 82.7% (active). Moreover, the growth inhibition in assay [5] (setting [7]) is 95% (active); in assay [5] (setting [8]), 97% (active); in assay [5] (at 50.0 µM) it was 95.3% (active); in assay [6] (setting [7]) it was 85% (active); in assay [6] (setting [8]), 96% (active); in assay [6] (at 50.0 µM) it was 97.7% (active).

Consider `Cc1cc(C2c3ccccc3-c3ccccc32)cc(C)c1O`, for which the growth inhibition was 9% in assay [1] (setting [7]); 7% in assay [1] (setting [8]); 98.3% (active) in assay [1] (at 50.0 µM); 4% in assay [2] (setting [7]); 5% in assay [2] (setting [8]); 98.6% (active) in assay [2] (at 50.0 µM). Also, the growth inhibition was 4% in assay [3] (setting [7]); 8% in assay [3] (setting [8]); 98.8% (active) in assay [3] (at 50.0 µM); -1% in assay [4] (setting [7]); -9% in assay [4] (setting [8]); 97.3% (active) in assay [4] (at 50.0 µM). The growth inhibition in assay [5] (setting [7]) was -1%; in assay [5] (setting [8]), 8%; in assay [5] (at 50.0 µM), 97.2% (active); in assay [6] (setting [7]), 7%; in assay [6] (setting [8]) it was 18%; in assay [6] (at 50.0 µM), 98.5% (active).
